For assay [1], the system named is Wnt5a (protein binding on small-molecule microarray). The assay is described as follows: Wnt5a binders on small-molecule microarray, primary screen, biophysical, 635/667 nm fluorescence (AID 1142).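 Further: fluorescence read at 667 nm with signal to noise per printed feature.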 Particulars: 635 nm fluorescence, higher = more signal.
Assay [2] can be described thus: cell viability in Huh7 cells, primary screen, cytotoxicity control for HCV replication inhibitor project, CellTiter-Glo luminescence, basal, 48 h (AID 1143).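 Further: Huh7 hepatoma cells carrying a hepatitis C replication reporter with no stimulus; test concentration not given here.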 Particulars: Huh7 HCV replicon, higher = more signal, called active from +8 up or from −8 down.
The nature of assay [3]: P. aeruginosa biofilm formation inhibitors, primary screen, PAO1 strain, BacTiter-Glo luminescence, LB-PBS (AID 1144). Particulars: 12 h, higher = more signal.
The nature of assay [4]: CREB reporter modulators without forskolin, primary screen, cell-based, PC12, CRE-LacZ reporter, unstimulated (AID 1145). Particulars: no forskolin, luminescence, 4.5 h, higher = more signal, called active from +8 up or from −8 down.
A short description of assay [5]: CREB reporter modulators under forskolin, primary screen, cell-based, PC12, CRE-LacZ reporter, forskolin-stimulated (AID 1146).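 Further: PC12 cells with 6xCRE LacZ reporter stimulated by forskolin 10 µM; beta-galactosidase reporter signal reflecting CREB driven transcription.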 Particulars: luminescence, 4.5 h, higher = more signal, called active from +8 up or from −8 down.
The target in assay [6] is Streptavidin (Streptomyces avidinii) (UniProt P22629). The assay is described as follows: streptavidin binders on small-molecule microarray, primary screen, artefact control for SMM compound annotation, biophysical, 635/667 nm fluorescence (AID 1147).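 Further: signal reflects streptavidin binding to arrayed compounds as a control protein.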 Particulars: streptavidin binding, higher = more signal.
Sequence of Streptavidin (Streptomyces avidinii) (P22629 whole entry, looked up): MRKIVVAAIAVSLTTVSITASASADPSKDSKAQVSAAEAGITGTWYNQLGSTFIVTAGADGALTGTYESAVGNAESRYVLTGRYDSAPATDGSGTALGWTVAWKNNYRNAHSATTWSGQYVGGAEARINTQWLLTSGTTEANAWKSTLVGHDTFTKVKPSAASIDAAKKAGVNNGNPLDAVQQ
The nature of assay [7]: small-molecule binders of probe aInhba, primary screen, biochemical, small-molecule microarray, 635/667 nm fluorescence (AID 1148).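 Further: score merges 667nm spot fluorescence with signal-to-noise for antibody binding to printed compounds.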 Particulars: higher = more signal.
In assay [8] the target is Torsin-1A (Homo sapiens) (UniProt O14656). The assay can be described thus: torsin A binders from cell lysate, primary screen, small-molecule microarray, wild-type, 635/667 nm (AID 1149). Particulars: COS7 hTOR1A-WT lysate, 635 nm fluorescence, higher = more signal.
Sequence of Torsin-1A (Homo sapiens) (O14656 whole entry, looked up): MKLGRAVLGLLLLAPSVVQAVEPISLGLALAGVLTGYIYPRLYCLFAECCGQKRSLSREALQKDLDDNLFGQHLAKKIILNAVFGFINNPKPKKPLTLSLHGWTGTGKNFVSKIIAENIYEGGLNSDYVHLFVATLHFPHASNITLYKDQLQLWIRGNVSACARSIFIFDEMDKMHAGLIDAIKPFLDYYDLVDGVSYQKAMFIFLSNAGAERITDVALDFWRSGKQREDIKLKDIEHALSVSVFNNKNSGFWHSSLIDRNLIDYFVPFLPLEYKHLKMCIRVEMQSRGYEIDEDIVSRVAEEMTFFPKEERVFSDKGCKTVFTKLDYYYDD
Assay [9] shares this target. The assay is described as follows: small-molecule binders of mutant TOR1A in lysate, primary screen, cell lysate, small-molecule microarray, COS7 lysate, 635/667 nm fluorescence (AID 1150).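 Further: score pools 667 nm emission and signal to noise measuring lysate protein binding.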 Particulars: COS7 hTOR1A mutant lysate, 635 nm fluorescence, higher = more signal.
Assay [10] concerns Sonic hedgehog protein (Shh). The assay is described as follows: small-molecule binders of Shh protein, primary screen, biochemical, small-molecule microarray, 635/667 nm fluorescence (AID 1151).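 Further: Shh protein binding to compounds spotted on small-molecule microarray slides; score combines spot fluorescence intensity with signal-to-noise across triplicate slides.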 Particulars: small-molecule microarray binding, 635 nm fluorescence; higher = more signal.
Assay [11] is described as follows: E. coli DRC41 culture turbidity changes, primary screen, E. coli filamentation inducer project, strain DRC41, OD650, 48 h (AID 1152).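 Further: E. coli MC1000 strain DRC41 lacking acrAB efflux pump and sulA.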 Particulars: E. coli DRC41 (acrAB sulA), higher = more signal, called active from +8 up or from −8 down.
Assay [12] in a line: small-molecule binders of probe aLefty1, primary screen, biochemical, small-molecule microarray, 635/667 nm fluorescence (AID 1153).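 Further: score merges spot fluorescence with signal-to-noise ratio from the scanned slide images.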 Particulars: higher = more signal.
Assay [13] in a line: PSAC antagonists in infected red cells, primary screen, cell-based, P. falciparum Indochina, OD700, 1 h (AID 1154). Particulars: P. falciparum Indochina infected RBC osmotic lysis, higher = more signal, called active from +8 up or from −8 down.
A short description of assay [14]: PSAC antagonists in infected red cells, primary screen, cell-based, P. falciparum Indochina, OD700, 2 h (AID 1155).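 Further: lysis reports solute entry through the parasite surface anion channel PSAC; channel blockers reduce lysis of infected cells.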 Particulars: P. falciparum Indochina infected erythrocytes, osmotic lysis OD700; higher = more signal, called active from +8 up or from −8 down.
A short description of assay [15]: osmotic lysis modulators in infected erythrocytes, primary screen, PSAC antagonist project, cell-based, P. falciparum Indochina, OD700, 3 h (AID 1156). Particulars: higher = more signal, called active from +8 up or from −8 down.
Assay [16] is described as follows: PSAC antagonists in infected red cells, primary screen, cell-based, P. falciparum Indochina, OD700, 18 h (AID 1157). Particulars: P. falciparum Indochina infected erythrocytes, osmotic lysis OD700, 18 h; higher = more signal, called active from +8 up or from −8 down.
Assay [17] can be described thus: modulators of S6 phosphorylation in cells, primary screen, cell-based, A549, cytoblot, luminescence, serum-stimulated (AID 1158).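 Further: serum-stimulated A549 lung adenocarcinoma cells; signal is phosphorylated S6 detected by cytoblot immunostaining with HRP secondary.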 Particulars: A549 phospho-S6 cytoblot, 5 h, higher = more signal.
Assay [18] concerns the target NADPH oxidase 2 (Homo sapiens) (UniProt P04839). The assay can be described thus: NOX2-dependent H2O2 signal modulators, primary screen, NOX inhibitor project, cell-based, HEK293-NOX2, PMA-stimulated, Amplex Red fluorescence (AID 1159). Further: test concentration not given here. Particulars: 45 min, higher = more signal, called active from +8 up or from −8 down.
Assay [19] concerns the target NADPH oxidase 4 (Homo sapiens) (UniProt Q9NPH5). The assay can be described thus: NOX4-dependent H2O2 signal modulators, primary screen, NOX inhibitor project, cell-based, HEK293-NOX4, tetracycline-induced, Amplex Red fluorescence (AID 1160). Particulars: 45 min, higher = more signal, called active from +8 up or from −8 down.
Assay [20] has as its target NADPH oxidase 5 (Homo sapiens) (UniProt Q96PH1). The assay can be described thus: NOX5-dependent H2O2 signal modulators, primary screen, NOX inhibitor project, cell-based, HEK293-NOX5, Amplex Red fluorescence (AID 1161). Particulars: HEK293-NOX5, ionomycin, 45 min, higher = more signal.

Active and inactive are the calls of the source. Unless noted, how the calls were made is not given here.

Sequence of NADPH oxidase 2 (Homo sapiens) (P04839 whole entry, looked up): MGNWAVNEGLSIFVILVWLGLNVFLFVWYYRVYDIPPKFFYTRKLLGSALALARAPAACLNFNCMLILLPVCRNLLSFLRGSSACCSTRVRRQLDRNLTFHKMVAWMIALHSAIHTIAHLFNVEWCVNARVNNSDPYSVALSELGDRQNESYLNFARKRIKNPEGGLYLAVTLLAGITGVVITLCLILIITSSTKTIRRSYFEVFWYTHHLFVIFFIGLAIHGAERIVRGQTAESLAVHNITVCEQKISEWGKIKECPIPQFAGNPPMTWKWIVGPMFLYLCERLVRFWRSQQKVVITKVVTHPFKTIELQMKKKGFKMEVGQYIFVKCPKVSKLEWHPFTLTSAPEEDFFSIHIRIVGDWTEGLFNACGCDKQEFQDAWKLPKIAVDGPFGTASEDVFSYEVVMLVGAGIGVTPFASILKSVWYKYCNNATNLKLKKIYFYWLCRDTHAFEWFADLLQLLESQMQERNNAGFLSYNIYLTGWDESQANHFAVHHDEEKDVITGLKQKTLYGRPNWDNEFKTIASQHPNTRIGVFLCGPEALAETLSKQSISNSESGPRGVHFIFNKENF
Sequence of NADPH oxidase 5 (Homo sapiens) (Q96PH1 whole entry, looked up): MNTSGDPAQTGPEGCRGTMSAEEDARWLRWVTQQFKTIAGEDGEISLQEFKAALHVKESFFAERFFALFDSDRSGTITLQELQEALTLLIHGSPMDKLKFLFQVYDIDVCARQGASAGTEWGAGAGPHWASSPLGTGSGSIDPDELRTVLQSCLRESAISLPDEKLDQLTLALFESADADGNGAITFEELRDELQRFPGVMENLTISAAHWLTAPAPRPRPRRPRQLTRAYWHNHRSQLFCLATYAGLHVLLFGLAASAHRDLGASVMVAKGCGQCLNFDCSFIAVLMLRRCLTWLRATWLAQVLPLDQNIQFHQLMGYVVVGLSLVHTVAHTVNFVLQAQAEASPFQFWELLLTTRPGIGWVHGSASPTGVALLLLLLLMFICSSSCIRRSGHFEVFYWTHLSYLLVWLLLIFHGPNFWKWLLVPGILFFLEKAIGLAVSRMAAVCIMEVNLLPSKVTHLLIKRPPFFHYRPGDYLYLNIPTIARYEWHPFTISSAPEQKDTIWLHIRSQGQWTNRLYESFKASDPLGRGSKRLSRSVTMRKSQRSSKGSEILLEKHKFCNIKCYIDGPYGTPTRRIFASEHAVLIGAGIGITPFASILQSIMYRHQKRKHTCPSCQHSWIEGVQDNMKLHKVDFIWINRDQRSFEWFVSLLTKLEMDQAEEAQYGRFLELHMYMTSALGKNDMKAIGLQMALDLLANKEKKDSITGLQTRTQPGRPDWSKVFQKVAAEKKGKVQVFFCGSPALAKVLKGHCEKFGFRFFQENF
Sequence of NADPH oxidase 4 (Homo sapiens) (Q9NPH5 whole entry, looked up): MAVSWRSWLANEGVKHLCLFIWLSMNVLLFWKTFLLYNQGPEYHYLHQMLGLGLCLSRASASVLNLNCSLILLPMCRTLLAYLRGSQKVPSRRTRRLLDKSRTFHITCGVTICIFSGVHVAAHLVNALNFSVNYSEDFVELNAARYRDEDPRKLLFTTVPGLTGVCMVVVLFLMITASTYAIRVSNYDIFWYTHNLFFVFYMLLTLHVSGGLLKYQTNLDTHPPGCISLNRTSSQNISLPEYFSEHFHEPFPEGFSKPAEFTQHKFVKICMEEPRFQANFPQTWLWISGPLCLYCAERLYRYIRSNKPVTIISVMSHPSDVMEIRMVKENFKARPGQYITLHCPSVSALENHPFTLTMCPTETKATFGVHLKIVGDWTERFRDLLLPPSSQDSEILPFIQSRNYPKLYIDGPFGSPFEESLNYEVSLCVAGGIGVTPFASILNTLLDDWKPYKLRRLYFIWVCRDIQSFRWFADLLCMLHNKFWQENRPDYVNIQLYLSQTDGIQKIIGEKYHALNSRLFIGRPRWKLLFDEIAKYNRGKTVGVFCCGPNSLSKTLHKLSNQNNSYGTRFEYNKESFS

For `COC(=O)[C@@]1(Cc2ccc(F)cc2)[C@H]2c3cc(C(=O)N(C)C)n(Cc4ccc(OC(F)(F)F)cc4)c3C[C@H]2CN1C(=O)c1ccccc1`, the composite z-score in assay [1] was 0.0007; in assay [6] it was 0.686; in assay [7], 0.0633; with Torsin-1A (Homo sapiens) [8], 0.296; with Torsin-1A (Homo sapiens) [9] it was 0.569; in assay [10], -0.817. The compound further gave a composite z-score in assay [12] of 0.651. In addition, the z-score was 0.875 (inactive) in assay [2]; -0.362 (inactive) in assay [3]; 0.397 (inactive) in assay [4]; 0.391 (inactive) in assay [5]; -1.4 (inactive) in assay [11]; -0.0341 (inactive) in assay [13]. In addition, the z-score in assay [14] is 0.673 (inactive); in [15], -0.0751 (inactive); in assay [16], 0.692 (inactive); in assay [17], -0.139; in assay [18], 0.195 (inactive); in assay [19] it was -0.44 (inactive). The same compound returned a z-score in assay [20] of 0.205.

On to `CCCC=C(CCC)[C@@H](NP(=O)(c1ccccc1)c1ccccc1)c1ccc(-c2ccccc2)cc1`, for which the composite z-score was 0.363 in assay [1]; 1.09 in assay [6]; 0.3 in assay [7]; 0.804 in the assay with Torsin-1A (Homo sapiens) [8]; 1.68 with Torsin-1A (Homo sapiens) [9]; -0.0804 in assay [10]. In addition, the composite z-score in assay [12] was 0.408. Moreover, the z-score in assay [2] is -1.53 (inactive); in assay [3] it was 0.892 (inactive); in assay [4] it was 0.204 (inactive); in assay [5], 1.24 (inactive); in assay [11], -1.61 (inactive); in [13], 3.5 (inactive). In addition, the z-score was 0.766 (inactive) in assay [14]; -1.07 (inactive) in assay [15]; 0.96 (inactive) in assay [16]; -0.422 in [17]; -1.02 (inactive) in assay [18]; -1.94 (inactive) in assay [19]. In addition, in [20], the z-score is 2.3.

As to `C#Cc1cc2ccccc2oc1=O`, the composite z-score in assay [1] is -0.365; in [6] it was -1.47; in assay [7] it was -0.149; in the assay with Torsin-1A (Homo sapiens) [8], 0.173; with Torsin-1A (Homo sapiens) [9], -0.539; in [10], -1.45. In assay [12], this compound gave a composite z-score of 0.228. The z-score in assay [2] is -0.692 (inactive); in assay [3], 0.534 (inactive); in assay [4], 0.136 (inactive); in [5] it was 6.19 (inactive); in assay [11], -1.44 (inactive); in [13], 3.02 (inactive). In addition, the z-score in assay [14] was 0.858 (inactive); in [15], 0.898 (inactive); in [16] it was 0.656 (inactive); in [17], -0.668; in assay [18], 0.0724 (inactive); in assay [19], -1.35 (inactive). This compound also yielded a z-score in assay [20] of -0.807.

Turning to `O=C(NCCN1CCOCC1)[C@@H]1c2ccccc2C(=O)N(Cc2ccccc2Cl)[C@H]1c1ccc(CO)cc1`, the composite z-score is -0.38 in assay [1]; -0.831 in assay [6]; -0.32 in assay [7]; -0.826 in the assay with Torsin-1A (Homo sapiens) [8]; 1.23 with Torsin-1A (Homo sapiens) [9]; -1.07 in assay [10]. The composite z-score in [12] was 0.121. Also, the z-score in [2] was -0.276 (inactive); in assay [3] it was 0.11 (inactive); in [4], -0.295 (inactive); in assay [5] it was -0.6 (inactive); in assay [11], 0.446 (inactive); in assay [13] it was 4.63 (inactive). For the same compound, the z-score in [14] was 0.466 (inactive); in assay [15], 0.297 (inactive); in assay [16], 0.306 (inactive); in assay [17] it was -0.467; in [18] it was -0.112 (inactive); in assay [19], 0.34 (inactive). In addition, the z-score in assay [20] was -0.371.

These data come from PubChem BioAssay.
